# Measured values as given in the supplement of paper PMC6555819.
# What was measured:
# Assay in all cases: PBM binding z-score (relative to random genomic background probes); higher = stronger binding; sequences stand for … in GC…GCGATTGACAGCGTAGAATGAAGG
# [1] = test system: RARb homodimer (NR concentration 270 nM)
# Method in brief: (§1)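 The probes on custom Agilent 4×180K protein-binding microarrays were double-stranded, with 34-nt variable regions bearing direct-repeat seeds, single-nucleotide variants, half-site ablations and random human genomic background sequences. Incubation lasted 1 h with ligand-free nuclear receptor dimers in PBS pH 7.4, 2% milk, 0.02% Triton X-100, 1 mM DTT, 0.2 mg/mL BSA and 0.4 mg/ml salmon testes DNA. Antibodies against each partner (one per run) detected bound dimers, and fluorescence scans were regression-normalized. Binding z-scores take the random background probes as reference.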
# [2] = test system: RARg:RXRa (NR concentration 270 nM, RXRa partner concentration 90 nM)
# Method in brief: as §1
# [3] = test system: RARg homodimer (NR concentration 270 nM)
# Method in brief: as §1
# [4] = test system: RXRa DBDmut IVT, anti-RXR (DBD mutation: RXRa K156A/R161A, NR concentration 90 nM)
# Method in brief: as §1
# [5] = test system: RXRa homodimer (NR concentration 180 nM)
# Method in brief: as §1
# [6] = test system: THRa:RXRa (NR concentration 90 nM, RXRa partner concentration 90 nM)
# Method in brief: as §1
# [7] = test system: THRa homodimer (NR concentration 90 nM)
# Method in brief: as §1
# [8] = test system: VDR homodimer (NR concentration 270 nM)
# Method in brief: as §1
Sequence,PBM binding z-score [1],PBM binding z-score [2],PBM binding z-score [3],PBM binding z-score [4],PBM binding z-score [5],PBM binding z-score [6],PBM binding z-score [7],PBM binding z-score [8]
CCTATTAGTTGACCATAAAGGCAACCGAAGCTCG,0.622,0.557,0.504,0.578,0.337,0.39,0.543,0.626
ATCTCTAGGTAGCCAAGTTCAGTGAATGCCGAAC,0.866,0.375,0.381,0.591,0.0776,0.48,0.337,2.15
ACTAGCAGGCCAAGTTTGTGTCACTCAAACAAAG,0.267,0.00878,0.0859,-0.193,-0.545,-0.0341,-0.316,0.051
CGTCCAAGGTCAGCATGTCAGTGAAAGCGACGTG,3.99,5.21,6,2.51,4.01,3.54,2.02,0.761
ATGGAAAGGTCGACGAGGTGAGTATACACCGTTT,3.01,4.09,4.05,0.942,4.19,3.7,0.967,0.927
ATCTCTAGGTAAGACTCAGTTCAGTGATGAACGC,0.637,0.588,0.547,0.656,0.315,0.739,0.755,1.4
TCTTGTAGATCAATAGGGGTTAAGAAAGTGCGCT,1.26,1.07,0.498,1.53,2.18,2.19,0.19,0.671
